How the values were obtained:
Assay in all cases: log2 ratio of Biotin-Ahx-Ub-VS probe labelling (fragment/DMSO); higher = less target engagement (more negative = stronger competition), active = hit call of the paper (q ≤ 0.05, log2 ratio ≤ -1)
Conditions in all cases: compound concentration: 200 uM; treatment time: 3 h
USP19 = target: T1, USP19 (UniProt O94966)
T1 sequence (whole entry): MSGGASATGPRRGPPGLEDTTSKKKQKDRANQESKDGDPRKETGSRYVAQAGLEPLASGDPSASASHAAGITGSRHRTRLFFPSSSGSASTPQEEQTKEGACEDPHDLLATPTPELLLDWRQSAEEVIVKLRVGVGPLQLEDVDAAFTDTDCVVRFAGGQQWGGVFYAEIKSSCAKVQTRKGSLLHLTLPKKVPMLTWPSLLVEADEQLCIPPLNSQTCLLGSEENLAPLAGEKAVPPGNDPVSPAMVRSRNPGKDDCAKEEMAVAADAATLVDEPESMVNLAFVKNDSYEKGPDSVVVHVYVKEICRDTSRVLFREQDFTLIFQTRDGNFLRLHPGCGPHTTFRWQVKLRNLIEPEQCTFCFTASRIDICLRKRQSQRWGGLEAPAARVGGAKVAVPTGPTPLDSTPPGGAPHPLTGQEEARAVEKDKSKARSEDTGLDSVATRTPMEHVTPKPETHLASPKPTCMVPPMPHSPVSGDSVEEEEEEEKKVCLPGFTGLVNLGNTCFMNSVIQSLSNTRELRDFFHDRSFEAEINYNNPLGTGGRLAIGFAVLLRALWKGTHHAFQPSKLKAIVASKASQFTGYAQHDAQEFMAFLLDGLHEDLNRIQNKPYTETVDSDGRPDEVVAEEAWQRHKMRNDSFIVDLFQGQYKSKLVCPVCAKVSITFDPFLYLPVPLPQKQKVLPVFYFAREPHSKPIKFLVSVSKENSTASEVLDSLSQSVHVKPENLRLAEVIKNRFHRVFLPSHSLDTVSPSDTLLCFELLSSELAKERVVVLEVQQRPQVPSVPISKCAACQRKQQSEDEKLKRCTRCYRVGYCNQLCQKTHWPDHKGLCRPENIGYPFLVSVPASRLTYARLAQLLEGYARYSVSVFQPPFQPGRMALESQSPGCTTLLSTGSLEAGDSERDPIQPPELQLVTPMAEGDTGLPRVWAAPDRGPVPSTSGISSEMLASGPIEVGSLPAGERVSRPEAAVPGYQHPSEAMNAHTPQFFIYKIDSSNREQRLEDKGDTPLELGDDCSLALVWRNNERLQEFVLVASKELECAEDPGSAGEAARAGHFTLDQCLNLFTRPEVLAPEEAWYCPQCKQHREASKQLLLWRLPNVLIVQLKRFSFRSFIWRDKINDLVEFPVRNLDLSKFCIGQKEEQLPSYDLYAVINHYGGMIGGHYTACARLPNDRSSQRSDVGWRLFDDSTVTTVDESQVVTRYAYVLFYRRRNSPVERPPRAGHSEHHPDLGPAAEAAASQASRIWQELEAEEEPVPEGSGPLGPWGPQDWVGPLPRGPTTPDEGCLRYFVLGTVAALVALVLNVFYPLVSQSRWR
Method in brief: (§1)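 HEK293T lysate (495 µg per sample, in Tris/CHAPS/IGEPAL buffer with protease inhibitors) was exposed in triplicate for 3 h to fragment at 200 µM or to vehicle, then to Biotin-Ahx-Ub-VS at 0.5 µM final for 1 h. Labelled DUBs were enriched on NeutrAvidin, digested with LysC and trypsin, and analysed by diaPASEF LC-MS/MS. Spectronaut label-free quantities were normalised to the global median, and values are average log2 ratios of fragment over vehicle from an unpaired t-test. Only proteins with ≥2 unique peptides were used.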

USP22 = target: T2, USP22 (UniProt Q9UPT9)
T2 sequence (whole entry): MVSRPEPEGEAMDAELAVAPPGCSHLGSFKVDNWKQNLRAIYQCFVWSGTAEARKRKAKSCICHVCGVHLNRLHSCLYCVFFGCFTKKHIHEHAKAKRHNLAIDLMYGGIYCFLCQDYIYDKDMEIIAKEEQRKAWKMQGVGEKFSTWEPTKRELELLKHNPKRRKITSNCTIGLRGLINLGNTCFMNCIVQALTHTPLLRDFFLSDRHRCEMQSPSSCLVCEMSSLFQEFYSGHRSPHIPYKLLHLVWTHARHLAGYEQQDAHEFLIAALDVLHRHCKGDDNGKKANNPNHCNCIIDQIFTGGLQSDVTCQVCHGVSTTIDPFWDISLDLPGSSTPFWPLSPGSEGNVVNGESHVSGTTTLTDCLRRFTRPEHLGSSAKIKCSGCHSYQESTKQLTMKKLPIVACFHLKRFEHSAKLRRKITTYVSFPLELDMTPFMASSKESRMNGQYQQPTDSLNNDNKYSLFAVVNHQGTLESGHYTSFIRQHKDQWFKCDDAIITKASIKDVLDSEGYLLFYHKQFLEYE
Method in brief: as §1

USP24 = USP24 (UniProt Q9UPU5)
Method in brief: as §1

USP25 = target: T3, USP25 (UniProt Q9UHP3)
T3 sequence (whole entry): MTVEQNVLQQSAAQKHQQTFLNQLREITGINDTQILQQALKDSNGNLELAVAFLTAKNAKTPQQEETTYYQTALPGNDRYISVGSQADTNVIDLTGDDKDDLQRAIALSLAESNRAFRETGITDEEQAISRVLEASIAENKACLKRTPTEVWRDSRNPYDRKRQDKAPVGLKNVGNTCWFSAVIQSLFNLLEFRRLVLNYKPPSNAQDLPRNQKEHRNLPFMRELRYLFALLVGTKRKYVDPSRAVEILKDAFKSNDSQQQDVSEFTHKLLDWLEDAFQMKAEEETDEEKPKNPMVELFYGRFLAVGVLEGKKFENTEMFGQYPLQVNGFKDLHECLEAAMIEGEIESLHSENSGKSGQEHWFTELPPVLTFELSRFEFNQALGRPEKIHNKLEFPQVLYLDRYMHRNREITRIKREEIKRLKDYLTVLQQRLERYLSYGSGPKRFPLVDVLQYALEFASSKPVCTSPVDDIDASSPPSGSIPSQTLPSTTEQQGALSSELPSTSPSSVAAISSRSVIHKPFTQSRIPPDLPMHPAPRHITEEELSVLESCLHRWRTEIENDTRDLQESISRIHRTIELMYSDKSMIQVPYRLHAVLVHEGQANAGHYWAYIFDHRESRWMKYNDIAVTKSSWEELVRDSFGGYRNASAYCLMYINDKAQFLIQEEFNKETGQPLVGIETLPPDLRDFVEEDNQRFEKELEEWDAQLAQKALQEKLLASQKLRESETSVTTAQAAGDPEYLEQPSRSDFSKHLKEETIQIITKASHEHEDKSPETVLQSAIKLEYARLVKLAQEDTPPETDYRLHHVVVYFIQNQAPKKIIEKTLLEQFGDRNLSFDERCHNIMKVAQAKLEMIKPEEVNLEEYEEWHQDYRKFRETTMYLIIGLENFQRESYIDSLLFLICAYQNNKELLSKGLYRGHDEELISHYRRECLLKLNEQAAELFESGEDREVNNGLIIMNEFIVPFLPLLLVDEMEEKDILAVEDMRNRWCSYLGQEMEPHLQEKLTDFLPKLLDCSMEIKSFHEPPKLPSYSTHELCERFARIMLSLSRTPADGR
Method in brief: as §1

USP28 = target: T4, USP28 (UniProt Q96RU2)
T4 sequence (whole entry): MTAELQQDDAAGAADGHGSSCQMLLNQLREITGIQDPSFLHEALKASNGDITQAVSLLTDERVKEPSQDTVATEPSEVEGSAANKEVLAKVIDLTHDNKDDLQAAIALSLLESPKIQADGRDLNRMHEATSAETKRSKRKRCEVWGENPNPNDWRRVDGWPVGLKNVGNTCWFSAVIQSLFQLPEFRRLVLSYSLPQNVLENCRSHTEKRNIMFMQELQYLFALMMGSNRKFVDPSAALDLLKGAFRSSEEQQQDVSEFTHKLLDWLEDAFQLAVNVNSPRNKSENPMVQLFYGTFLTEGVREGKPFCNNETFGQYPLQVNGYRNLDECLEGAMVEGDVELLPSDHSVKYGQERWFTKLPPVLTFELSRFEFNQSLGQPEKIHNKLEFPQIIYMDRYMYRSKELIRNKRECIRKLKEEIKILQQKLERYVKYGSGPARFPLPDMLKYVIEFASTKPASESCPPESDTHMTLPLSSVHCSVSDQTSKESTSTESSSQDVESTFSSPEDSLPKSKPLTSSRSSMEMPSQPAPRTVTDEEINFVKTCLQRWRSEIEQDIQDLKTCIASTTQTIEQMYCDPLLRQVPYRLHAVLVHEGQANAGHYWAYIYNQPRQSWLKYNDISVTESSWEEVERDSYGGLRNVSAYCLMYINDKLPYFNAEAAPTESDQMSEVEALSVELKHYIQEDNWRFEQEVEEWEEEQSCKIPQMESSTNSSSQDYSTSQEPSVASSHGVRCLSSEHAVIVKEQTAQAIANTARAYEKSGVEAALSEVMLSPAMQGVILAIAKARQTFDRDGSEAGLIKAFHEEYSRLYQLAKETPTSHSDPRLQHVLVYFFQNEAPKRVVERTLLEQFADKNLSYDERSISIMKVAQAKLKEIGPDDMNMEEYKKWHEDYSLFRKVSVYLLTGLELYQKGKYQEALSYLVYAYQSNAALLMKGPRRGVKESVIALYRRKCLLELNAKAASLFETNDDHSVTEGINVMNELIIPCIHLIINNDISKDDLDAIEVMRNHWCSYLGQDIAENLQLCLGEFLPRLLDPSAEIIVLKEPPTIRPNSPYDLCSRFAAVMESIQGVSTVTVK
Method in brief: as §1

Measured: log2 ratio of Biotin-Ahx-Ub-VS probe labelling

USP24, sequence (Q9UPU5 whole entry): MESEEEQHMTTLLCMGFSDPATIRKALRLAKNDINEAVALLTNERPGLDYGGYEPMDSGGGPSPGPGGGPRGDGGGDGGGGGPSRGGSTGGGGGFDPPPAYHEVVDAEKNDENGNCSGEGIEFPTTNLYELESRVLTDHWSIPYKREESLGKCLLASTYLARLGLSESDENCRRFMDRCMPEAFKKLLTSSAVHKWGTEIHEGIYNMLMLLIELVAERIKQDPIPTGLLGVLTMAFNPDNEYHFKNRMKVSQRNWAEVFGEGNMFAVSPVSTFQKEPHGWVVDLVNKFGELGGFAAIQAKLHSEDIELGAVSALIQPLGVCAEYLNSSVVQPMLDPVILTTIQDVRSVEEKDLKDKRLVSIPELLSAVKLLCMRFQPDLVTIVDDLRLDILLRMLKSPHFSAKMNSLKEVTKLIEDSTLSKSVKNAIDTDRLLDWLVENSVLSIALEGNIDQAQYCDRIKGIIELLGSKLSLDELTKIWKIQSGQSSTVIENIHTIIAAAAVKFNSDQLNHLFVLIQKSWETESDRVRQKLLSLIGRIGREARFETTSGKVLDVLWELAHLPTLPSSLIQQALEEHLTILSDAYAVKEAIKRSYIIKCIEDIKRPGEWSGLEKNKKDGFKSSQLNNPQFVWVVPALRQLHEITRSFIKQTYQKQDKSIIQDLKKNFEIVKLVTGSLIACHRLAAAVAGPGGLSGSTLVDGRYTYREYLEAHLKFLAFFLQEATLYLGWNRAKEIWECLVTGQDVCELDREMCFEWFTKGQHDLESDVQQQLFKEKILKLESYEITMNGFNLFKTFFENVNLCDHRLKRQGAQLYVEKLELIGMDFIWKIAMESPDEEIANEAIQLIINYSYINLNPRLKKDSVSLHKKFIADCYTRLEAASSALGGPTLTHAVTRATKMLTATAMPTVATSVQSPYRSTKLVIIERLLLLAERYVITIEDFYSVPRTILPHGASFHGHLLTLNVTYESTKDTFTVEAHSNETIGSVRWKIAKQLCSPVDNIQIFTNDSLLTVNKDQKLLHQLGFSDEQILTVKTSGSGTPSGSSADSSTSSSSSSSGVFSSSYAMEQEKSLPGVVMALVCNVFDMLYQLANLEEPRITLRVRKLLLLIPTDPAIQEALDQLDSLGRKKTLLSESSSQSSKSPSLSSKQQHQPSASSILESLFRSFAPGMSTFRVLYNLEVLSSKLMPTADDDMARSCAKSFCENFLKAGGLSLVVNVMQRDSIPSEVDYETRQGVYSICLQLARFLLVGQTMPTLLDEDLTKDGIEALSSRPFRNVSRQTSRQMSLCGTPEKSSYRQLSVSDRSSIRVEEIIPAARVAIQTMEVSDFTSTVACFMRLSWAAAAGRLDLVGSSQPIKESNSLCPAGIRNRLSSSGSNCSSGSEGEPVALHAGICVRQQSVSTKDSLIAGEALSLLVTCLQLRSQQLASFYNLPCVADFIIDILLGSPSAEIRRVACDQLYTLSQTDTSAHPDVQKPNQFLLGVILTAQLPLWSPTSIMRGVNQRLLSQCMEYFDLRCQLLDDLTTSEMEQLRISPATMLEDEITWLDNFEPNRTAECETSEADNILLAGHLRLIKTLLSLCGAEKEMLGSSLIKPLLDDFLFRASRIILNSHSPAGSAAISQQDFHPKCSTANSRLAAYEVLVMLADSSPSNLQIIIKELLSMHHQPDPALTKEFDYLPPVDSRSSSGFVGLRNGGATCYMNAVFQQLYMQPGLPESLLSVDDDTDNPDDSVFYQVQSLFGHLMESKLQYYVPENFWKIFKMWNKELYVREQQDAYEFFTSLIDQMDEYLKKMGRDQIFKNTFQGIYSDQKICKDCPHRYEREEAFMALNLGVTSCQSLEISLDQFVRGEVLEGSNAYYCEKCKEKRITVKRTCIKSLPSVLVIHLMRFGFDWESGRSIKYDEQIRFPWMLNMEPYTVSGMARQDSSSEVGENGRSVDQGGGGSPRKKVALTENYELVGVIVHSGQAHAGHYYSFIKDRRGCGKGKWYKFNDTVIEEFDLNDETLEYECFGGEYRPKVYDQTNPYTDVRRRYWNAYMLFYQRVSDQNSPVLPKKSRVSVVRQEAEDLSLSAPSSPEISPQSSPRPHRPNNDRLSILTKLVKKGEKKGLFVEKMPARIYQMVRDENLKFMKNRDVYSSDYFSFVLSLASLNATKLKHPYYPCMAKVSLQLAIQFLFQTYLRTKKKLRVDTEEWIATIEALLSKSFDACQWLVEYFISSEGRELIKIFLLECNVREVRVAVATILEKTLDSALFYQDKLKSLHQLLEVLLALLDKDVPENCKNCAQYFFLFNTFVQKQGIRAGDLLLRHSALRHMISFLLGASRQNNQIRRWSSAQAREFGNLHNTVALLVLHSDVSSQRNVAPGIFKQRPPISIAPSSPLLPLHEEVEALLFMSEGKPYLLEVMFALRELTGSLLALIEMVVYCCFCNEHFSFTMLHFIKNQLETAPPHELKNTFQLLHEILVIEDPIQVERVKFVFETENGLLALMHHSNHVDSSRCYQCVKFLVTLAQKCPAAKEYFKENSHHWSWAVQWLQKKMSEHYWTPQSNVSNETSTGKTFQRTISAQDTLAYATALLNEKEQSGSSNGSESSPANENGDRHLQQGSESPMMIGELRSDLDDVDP

O=C(CCl)NCCC1=CCCCC1
inactive: USP19 -0.00951 | USP22 -0.0359 | USP24 -0.0898 | USP25 -0.223 | USP28 -0.444

Reference: the supplement of paper PMC11732987, “Enantioselective OTUD7B fragment discovery through chemoproteomics screening and high-throughput optimisation” (Communications Chemistry, 2025)
